# Source: PubChem BioAssay (EPA / NIEHS)
# Results filed as inconclusive are left out. Activity calls are given as the source filed them. Rule for the calls, unless noted: active = hit-call score of the fitted dose curve at least 0.9, where 1 is the maximum; inactive = score below 0.9.
# Legend:
# [1] = CCTE_Shafer_MEA_dev_firing_rate_mean: CCTE's Neural Network Formation Assay for Mean Firing Rate, Shafer Lab (AID 2284031);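 note: curve fitted for loss of firing so AC50 reflects decreased mean firing rate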
# Method in brief: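 Extracellular spike frequency, AUC over DIV 5–12 recordings, in rat cortical neuron MEA cultures dosed from plating; loss direction vs DMSO.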
# [2] = CCTE_Shafer_MEA_dev_active_electrodes_number: CCTE's Neural Network Formation Assay for Number of Active Electrodes, Shafer Lab (AID 2284040; active = hit-call score of the fitted dose curve at least 0.9, where 1 is the maximum;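 note: potency for loss of active electrodes versus DMSO so lower counts are hits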)
# Method in brief: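 Developing rat cortical networks on MEAs, exposed DIV 0–12. Value is the AUC of active-electrode counts (≥5 spikes/min) from days 5, 7, 9, 12, relative to DMSO.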
# [3] = CCTE_Shafer_MEA_dev_burst_rate: CCTE's Neural Network Formation Assay for Burst Rate, Shafer Lab (AID 2284042);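 note: potency for loss of burst rate below DMSO control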
# Method in brief: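 Rat primary cortical cultures on PEI/laminin MEA; compound from plating, re-dosed at DIV 5, 9 media change. Single-electrode bursts/recording length, well mean of active electrodes; AUC over DIV 5–12 recordings; loss-of-signal vs DMSO.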
# [4] = CCTE_Shafer_MEA_dev_bursting_electrodes_number: CCTE's Neural Network Formation Assay for Number of Bursting Electrodes, Shafer Lab (AID 2284043; active = hit-call score of the fitted dose curve at least 0.9, where 1 is the maximum;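 note: potency is for loss of bursting electrodes relative to DMSO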)
# Method in brief: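 Number of electrodes reaching ≥1 burst every 2 min was recorded at DIV 5, 7, 9 and 12 and collapsed as trapezoidal area under the curve. Cultures were rat cortical neurons on MEA plates, dosed continuously from plating with medium and treatment refreshed on DIV 5 and 9.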
# [5] = CCTE_Shafer_MEA_dev_burst_duration_mean: CCTE's Neural Network Formation Assay for Mean Burst Duration, Shafer Lab (AID 2284045);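 note: curve fitted for loss meaning shorter burst duration than DMSO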
# Method in brief: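 Mean single-electrode burst duration (first to last spike), averaged over bursting electrodes per well, then integrated as area-under-curve across recordings at days 5, 7, 9 and 12. Rat cortical cultures on MEAs, compound present from plating, refreshed at feeds.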
# [6] = CCTE_Shafer_MEA_dev_inter_network_spike_interval_mean: CCTE's Neural Network Formation Assay for Mean Inter-network Spike Interval, Shafer Lab (AID 2284047);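 note: potency for a decrease in mean inter-network spike interval below DMSO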
# Method in brief: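 Primary rat cortical neurons on PEI-coated 48-well MEAs (16 electrodes/well) were exposed from plating day 0 to DIV 12, with dosing renewed at DIV 5 and 9. Recordings at DIV 5, 7, 9, 12 were collapsed by trapezoidal AUC, loss-of-signal fit vs DMSO.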
# [7] = CCTE_Shafer_MEA_dev_network_spike_number: CCTE's Neural Network Formation Assay for Number of Network Spikes, Shafer Lab (AID 2284048);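 note: synchronized bursts across electrodes counted on days 5 7 9 12 and integrated as AUC; fit as a loss of signal meaning fewer network spikes than DMSO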
# Method in brief: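 Number of network spikes (coordinated firing across electrodes) recorded on days 5, 7, 9 and 12 and summarised as area under the curve. Rat cortical cultures on MEA, continuous compound exposure with full medium/treatment exchange at DIV 5 and 9.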
# [8] = CCTE_Shafer_MEA_dev_network_spike_peak: CCTE's Neural Network Formation Assay for Mean Number of Electrodes in Network Spike, Shafer Lab (AID 2284049);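 note: fitted for loss of signal meaning fewer electrodes in network spikes than DMSO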
# Method in brief: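 Rat cortical primary culture, 1.5 x 10^5 cells/well, 48-well MEA (16 electrodes/well). Dosing day 0 through DIV 12, full media/compound exchange DIV 5, 9. AxIS adaptive spike detection; AUC over days 5/7/9/12; loss-of-signal vs DMSO.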
# [9] = CCTE_Shafer_MEA_dev_spike_duration_mean: CCTE's Neural Network Formation Assay for Mean Spike Duration, Shafer Lab (AID 2284051);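 note: mean network spike duration pooled as area under curve over DIV 5 to 12 recordings; potency for a decrease in mean network spike duration versus DMSO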
# Method in brief: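 Rat cortical primary cultures, 48-well MEA (16 electrodes/well); compound from plating, renewed DIV 5, 9. Network spike duration (AxIS adaptive detector) recorded DIV 5/7/9/12, combined as trapezoidal AUC; loss direction vs DMSO.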
# [10] = CCTE_Shafer_MEA_dev_network_spike_duration_std: CCTE's Neural Network Formation Assay for Standard Deviation of Network Spike Duration, Shafer Lab (AID 2284052);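 note: hits are decreases in network spike duration SD versus DMSO vehicle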
# Method in brief: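 Rat cortical cultures, 1.5 x 10^5 cells/well, exposed continuously from plating to DIV 12 with media/compound renewal at DIV 5, 9. Spontaneous activity recorded DIV 5/7/9/12, AxIS adaptive spike detector; AUC across days; negative direction vs DMSO.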
# [11] = CCTE_Shafer_MEA_dev_per_network_spike_spike_number_mean: CCTE's Neural Network Formation Assay for Mean Number of Spikes in a Network Spike, Shafer Lab (AID 2284053);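 note: fitted as decrease in spikes per network spike relative to DMSO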
# Method in brief: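 Rat cortical primary cultures on 48-well MEA; compound from day 0, re-dosed with full media change DIV 5, 9. Recorded DIV 5, 7, 9, 12; spikes in 0.05 s window at network-spike peak ÷ total network spikes; AUC; loss vs DMSO.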
# [12] = CCTE_Shafer_MEA_dev_per_network_spike_spike_percent: CCTE's Neural Network Formation Assay for Percent of Spikes in a Network Spike, Shafer Lab (AID 2284054)
# Method in brief: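 Metric: fraction of spikes falling in a 0.05 s window at network-spike peaks. Recordings were made on days 5, 7, 9 and 12 and collapsed by trapezoidal AUC. Cultures were rat cortical neurons on MEA plates, dosed continuously from plating, re-dosed at media changes.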
# [13] = CCTE_Shafer_MEA_dev_LDH: CCTE's Lactate Dehydrogenase Assay for Cytotoxicity in the Neural Network Formation Assay, Shafer Lab (AID 2284068; active = hit-call score of the fitted dose curve at least 0.9, where 1 is the maximum;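 note: exposure for twelve days from plating with re-dosing on DIV 5 and 9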)
# Method in brief: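 Rat cortical primary neurons, MEA culture; dosing day 0–12, full medium plus compound exchange DIV 5, 9. Read-out: LDH enzyme activity, spectrophotometric. DMSO = negative control/baseline; signal loss → cytotoxicity.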
# [14] = CCTE_Shafer_MEA_dev_AB: CCTE's Alamar Blue Assay for Cytotoxicity in the Neural Network Formation Assay, Shafer Lab (AID 2284083; active = hit-call score of the fitted dose curve at least 0.9, where 1 is the maximum;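 note: resazurin reduction fluorescence as viability of cultured neurons; twelve days of exposure from plating with re-dosing on DIV 5 and 9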)
# Method in brief: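 Rat cortical primary cultures, 1.5 x 10^5 cells/well on MEA; continuous compound exposure over 12 days of network development, re-dosed with full medium change DIV 5 and 9. Alamar Blue fluorescence; loss of signal = cytotoxicity vs DMSO baseline.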
# [15] = CCTE_Shafer_MEA_dev_mutual_information_norm: CCTE's Neural Network Formation Assay for Mutual Information Normalization, Shafer Lab (AID 2284091);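 note: mutual information between electrodes summarised as area under curve across four recording days; potency is for a decrease in mutual information relative to DMSO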
# Method in brief: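 Shared information across electrodes, tracked on days 5, 7, 9 and 12 of network development and collapsed as trapezoidal area under the curve. Rat cortical cultures were treated continuously from plating, with treatment renewed at feeds on DIV 5 and 9; DMSO baseline, negative-direction fit.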
# [16] = CCTE_Shafer_MEA_dev_correlation_coefficient_mean: CCTE's Neural Network Formation Assay for Mean Correlation Coefficient, Shafer Lab (AID 2284093);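 note: well mean pairwise spike train correlation integrated as AUC over recording days 5 to 12; potency fitted for loss of correlation relative to DMSO vehicle wells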
# Method in brief: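 Rat cortical cultures, 1.5 x 10^5 cells/well, dosed from day 0 for 12 days. Spontaneous spikes recorded DIV 5/7/9/12; electrode-pair correlation coefficients averaged, AUC taken. Fit in loss direction vs DMSO.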
# [17] = UKN2_HCS_IMR90_neural_migration: University of Konstanz (UKN) Leist Lab Neural Crest Cell Migration Assay in human induced IMR90 Pluripotent Stem Cells (UKN2) (AID 2284204); conditions: actives raise or lower the signal
# Method in brief: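 High-content imaging of calcein-AM and Hoechst stained cells quantifies migration into a stopper-defined gap after 24 h compound exposure. Neural crest cells from IMR90 iPSC migrated 24 h in EGF/FGF N2-S medium before dosing; DMSO baseline.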
# [18] = IUF_NPC1b_proliferation_BrdU_72hr: Leibniz Research Institute for Environmental Medicine (IUF) 72-hour Neural Progenitor Cell Bromodeoxyuridine (BrdU) Proliferation Assay (NPC1b) (AID 2284207)
# Method in brief: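 Human fetal cortex-derived (GW 16-19) neural progenitor spheres, 0.25-0.35 mm, one per well in EGF/FGF proliferation medium, exposed to compound for 72 h at 37C, pH 7.2-7.6. BrdU incorporation over the final 16 h read by luminescence ELISA, relative to DMSO.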
# [19] = IUF_NPC1a_proliferation_area_72hr: Leibniz Research Institute for Environmental Medicine (IUF) 72-hour Neural Progenitor Cell Proliferation Area Assay (NPC1a) (AID 2284208)
# Method in brief: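 Single 0.25–0.35 mm human fetal neural progenitor spheres in proliferation medium with EGF and FGF, exposed 72 h from plating without renewal at 37C, pH 7.2-7.6. Sphere area growth measured by automated phase-contrast imaging, relative to DMSO.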
# [20] = IUF_NPC1_viability_72hr: Viability Assessment at 72 hours in the Leibniz Research Institute for Environmental Medicine (IUF) Neural Progenitor Cell Proliferation Assay (NPC1) (AID 2284209)
# Method in brief: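 Three-day continuous exposure of human neural progenitor spheres under EGF/FGF-driven proliferation; cell viability scored by alamar blue signal versus DMSO.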
# [21] = CCTE_Mundy_HCI_Cortical_Synap_Neur_Matur_NeuriteSpotCountPerNeuriteLength: CCTE's Synaptogenesis and Neurite Maturation Assay in rat cortical cells for Neurite Spot Count per Neurite Length, Mundy Lab (AID 2284210)
# Method in brief: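 Synaptophysin spots per unit neurite length, measured by automated imaging of MAP2/synaptophysin/Hoechst-stained neurons. Cultures from rat cortex received chemical at DIV 7 with media change through DIV 12; glial growth arrested by AraC at DIV 5; DMSO baseline.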
# [22] = CCTE_Mundy_HCI_Cortical_Synap_Neur_Matur_BPCount: CCTE's Synaptogenesis and Neurite Maturation Assay in rat cortical cells for Branch Point Count, Mundy Lab (AID 2284211)
# Method in brief: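 In this multiplexed morphology assay, cortical cells from rat receive chemicals at DIV 7 and are fixed at DIV 12, then immunostained and imaged; branch points are counted, with DMSO as baseline.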
# [23] = CCTE_Mundy_HCI_Cortical_NOG_NeuriteCount: CCTE's Neurite Outgrowth Assay in rat cortical cells for Neurite Count, Mundy Lab (AID 2284212);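 note: cells fixed about two days after chemical exposure began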
# Method in brief: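 Rat cortical primary cells; compound added 2 h post-plating, 1/10 dilution of working solution. Anti-betaIII-tubulin/AF488 ICC; ArrayScan neurite count vs DMSO.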
compound,measurement,setting,value
CC1(C)C(C=C(Cl)Cl)C1C(=O)O[C@H](C#N)c1cccc(Oc2ccccc2)c1 (stereo partly drawn),AC50,[1],0.711 µM (active)
same,AC50,[2],4.44 µM (active)
same,AC50,[3],1.95 µM (active)
same,AC50,[4],3.6 µM (active)
same,AC50,[5],0.65 µM (active)
same,AC50,[6],1.03 µM (active)
same,AC50,[7],7.66 µM (active)
same,AC50,[8],2.75 µM (active)
same,AC50,[9],2.95 µM (active)
same,AC50,[10],3.1 µM (active)
same,AC50,[11],2.74 µM (active)
same,AC50,[12],7.68 µM (active)
same,AC50,[13],5.77 µM (active)
same,AC50,[14],5.41 µM (active)
same,AC50,[15],2.9 µM (active)
same,AC50,[16],4.48 µM (active)
same,outcome,[17],inactive
same,AC50,[18],12.8 µM (active)
same,outcome,[19],inactive
same,outcome,[20],inactive
same,AC50,[21],15.6 µM (active)
same,AC50,[22],12.8 µM (active)
same,AC50,[23],80 µM (active)
